In PubChem BioAssay (NCI):
The panel holds about 79,000 compounds, 15% with a hit somewhere; the sample as a whole holds those more often. Activity calls are given as the source filed them. Rule as the data show it: active = growth inhibition above about 70%; inactive = the rest.

Legend:
[1] = NCI Yeast Anticancer Drug Screen. Data for the wt2 strain (AID 169);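 also: 0% = growth of vehicle-treated yeast cultures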; details: S. cerevisiae wt2 strain growth inhibition, hits give high values
Summary of the method: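 Growth of compound-treated yeast is measured and expressed as inhibition relative to vehicle-only controls.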

[2] = NCI Yeast Anticancer Drug Screen. Data for the mlh1 strain (AID 171);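 also: 0% = growth of vehicle-treated control cultures of the same strain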; details: S. cerevisiae mlh1 strain growth inhibition, hits give high values
Summary of the method: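 Test agents were incubated with yeast bearing a defined DNA damage repair or cell cycle control alteration; values are growth inhibition normalised to vehicle-treated cultures.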

[3] = NCI Yeast Anticancer Drug Screen. Data for the mlh1 rad18 strain (AID 175); details: S. cerevisiae mlh1 rad18 strain growth inhibition, hits give high values
Summary of the method: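 A repair-deficient yeast strain is exposed to test compound, and growth is scored relative to vehicle-treated controls.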

[4] = NCI Yeast Anticancer Drug Screen. Data for the rad18 strain (AID 177); details: S. cerevisiae rad18 mutant growth inhibition, hits give high values
Summary of the method: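 DNA-repair-defective yeast; compound treatment; growth inhibition scored against vehicle.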

[5] = NCI Yeast Anticancer Drug Screen. Data for the rad52 strain (AID 147);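 also: 0% = growth of vehicle-treated control cultures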; details: S. cerevisiae rad52 mutant growth inhibition, hits give high values
Summary of the method: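 Growth of repair-deficient yeast cells was compared between compound-treated and vehicle-treated cultures to give percent inhibition.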

[6] = NCI Yeast Anticancer Drug Screen. Data for the wt1 strain (AID 149);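 also: 0% = growth of vehicle-treated wt1 cultures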; details: S. cerevisiae wt1 strain (SPY 50644) growth inhibition, hits give high values
Summary of the method: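 Measured: growth of wt1 yeast under compound versus vehicle treatment, reported as inhibition.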

[7] = NCI Yeast Anticancer Drug Screen. Data for the rad50EPP+ strain (AID 151);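 also: 0% = growth of vehicle-treated control cultures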; details: S. cerevisiae rad50 mutant strain, hits give high values
Summary of the method: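 Measured: growth inhibition of rad50EPP+ yeast. Reference: vehicle-treated controls. Screen uses strains with defined genetic alterations in DNA damage repair or cell cycle control.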

[8] = NCI Yeast Anticancer Drug Screen. Data for the mgt1 strain (AID 153); details: S. cerevisiae mgt1 mutant growth inhibition, hits give high values
Summary of the method: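 Compounds were applied to mgt1 mutant yeast, and growth was then compared against vehicle-treated control cultures to give percent inhibition.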

[9] = NCI Yeast Anticancer Drug Screen. Data for the rad50 strain (AID 155);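 also: 0% = growth of vehicle-only cultures of the same strain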; details: S. cerevisiae rad50 strain growth inhibition, hits give high values
Summary of the method: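 Growth of the mutant yeast was measured after compound exposure and referenced to vehicle-treated cultures.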

[10] = NCI Yeast Anticancer Drug Screen. Data for the mec2-1 strain (AID 157); details: S. cerevisiae mec2-1 strain, hits give high values
Summary of the method: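 Compounds were applied to mec2-1 yeast cells. Their growth was then compared with that of vehicle-treated cultures to give growth inhibition.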

[11] = NCI Yeast Anticancer Drug Screen. Data for the rad14 strain (AID 159);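 also: 0% = growth of vehicle-treated control cultures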; details: S. cerevisiae rad14 strain growth inhibition, hits give high values
Summary of the method: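 Here, inhibition of yeast growth was measured after compound exposure, using a strain with a genetic defect in DNA damage repair and vehicle-treated cultures as the reference.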

[12] = NCI Yeast Anticancer Drug Screen. Data for the sgs1 mgt1 strain (AID 161);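 also: 0% = growth of cultures given vehicle only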; details: S. cerevisiae sgs1 mgt1 strain, hits give high values
Summary of the method: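 Yeast cells carrying a defined DNA-repair defect were exposed to test compounds. Growth inhibition was measured relative to vehicle-treated controls.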

[13] = NCI Yeast Anticancer Drug Screen. Data for the CLN2oe strain (AID 163);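 also: 0% = growth of vehicle-only control cultures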; details: S. cerevisiae CLN2oe strain, hits give high values
Summary of the method: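 Cells of an engineered yeast line with disturbed cell-cycle regulation are treated with compound. Inhibition of growth is then calculated relative to the vehicle-treated reference.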

[14] = NCI Yeast Anticancer Drug Screen. Data for the cln2 rad14 strain (AID 165);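 also: 0% = growth equal to vehicle treated cultures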; details: S. cerevisiae cln2 rad14 strain, hits give high values
Summary of the method: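 Strain: cln2 rad14 yeast, altered in cell cycle control and DNA damage repair. Read-out: growth inhibition vs vehicle.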

[15] = NCI Yeast Anticancer Drug Screen. Data for the bub3 strain (AID 167); details: S. cerevisiae bub3 mutant strain, hits give high values
Summary of the method: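 Whole-cell yeast assay. The mutant strain was incubated with compounds, and growth inhibition was determined by comparison with vehicle-treated cells.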

[16] = NCI Yeast Anticancer Drug Screen. Data for the sgs1 strain (AID 173);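 also: 0% = growth of vehicle-only control cultures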; details: S. cerevisiae sgs1 mutant, hits give high values
Summary of the method: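 Strain with an altered DNA repair or cell cycle pathway exposed to compound. Growth then measured. Value = inhibition versus vehicle control.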

[17] = at 5.0 µM (retest, dose inferred, filed as 0.5)
[18] = at 50.0 µM (retest, dose inferred, filed as 5.0)

Measured: growth inhibition

NC(CCCCCCCCCCCCC(N)C(=O)c1ccccc1)C(=O)c1ccccc1 (stereo unspecified)
inactive: [1]; at 1.2 µM -4% | [1]; at 3.7 µM -8% | [2]; at 1.2 µM -4% | [2]; at 3.7 µM -10% | [2]; at 11.0 µM 59% | [3]; [17] -8% | [3]; [18] -13% | [3]; at 50.0 µM -10.4% | [4]; at 1.2 µM -6% | [4]; at 3.7 µM -9% | [4]; at 11.0 µM 41%
active: [1]; at 11.0 µM 83% | [1]; at 33.0 µM 96% | [1]; at 100.0 µM 96% | [2]; at 33.0 µM 94% | [2]; at 100.0 µM 93% | [4]; at 33.0 µM 96% | [4]; at 100.0 µM 96%

CCCNC(=O)OCc1c(COC(=O)NCCC)c(-c2ccc(Cl)c(Cl)c2)n2c1CCC2
active: [11]; at 100.0 µM 73% | [14]; [18] 73% | [15]; [18] 90% | [4]; at 100.0 µM 78%
inactive: [5]; at 1.2 µM -3% | [5]; at 3.7 µM -7% | [5]; at 11.0 µM -5% | [5]; at 33.0 µM 29% | [5]; at 100.0 µM 58% | [6]; at 1.2 µM -25% | [6]; at 3.7 µM -38% | [6]; at 11.0 µM -35% | [6]; at 33.0 µM -34% | [6]; at 100.0 µM 4% | [7]; at 1.2 µM -4% | [7]; at 3.7 µM 0% | [7]; at 11.0 µM -6% | [7]; at 33.0 µM 8% | [7]; at 100.0 µM 5% | [8]; at 1.2 µM -48% | [8]; at 3.7 µM -35% | [8]; at 11.0 µM -30% | [8]; at 33.0 µM -7% | [8]; at 100.0 µM 50% | [9]; at 1.2 µM -39% | [9]; at 3.7 µM -43% | [9]; [17] 21% | [9]; at 11.0 µM -27% | [9]; at 33.0 µM 1% | [9]; [18] 42% | [9]; at 50.0 µM 61.9% | [9]; at 100.0 µM 50% | [10]; at 1.2 µM -47% | [10]; at 3.7 µM -40% | [10]; [17] 11% | [10]; at 11.0 µM -31% | [10]; at 33.0 µM -12% | [10]; [18] 25% | [10]; at 50.0 µM 41.1% | [10]; at 100.0 µM 28% | [11]; at 1.2 µM -28% | [11]; at 3.7 µM -3% | [11]; at 11.0 µM 0% | [11]; at 33.0 µM 54% | [12]; [17] 30% | [12]; [18] 67% | [12]; at 50.0 µM 50.7% | [13]; at 1.2 µM 0% | [13]; at 3.7 µM -16% | [13]; at 11.0 µM -15% | [13]; at 33.0 µM 4% | [13]; at 100.0 µM 20% | [14]; [17] 20% | [14]; at 50.0 µM 22.8% | [15]; at 1.2 µM -53% | [15]; at 3.7 µM -47% | [15]; [17] 60% | [15]; at 11.0 µM -24% | [15]; at 33.0 µM 6% | [15]; at 50.0 µM 46.2% | [15]; at 100.0 µM 48% | [1]; at 1.2 µM -36% | [1]; at 3.7 µM -16% | [1]; at 11.0 µM -27% | [1]; at 33.0 µM -21% | [1]; at 100.0 µM 44% | [2]; at 1.2 µM -9% | [2]; at 3.7 µM -9% | [2]; at 11.0 µM -19% | [2]; at 33.0 µM 26% | [2]; at 100.0 µM 57% | [16]; at 1.2 µM 0% | [16]; at 3.7 µM 4% | [16]; at 11.0 µM 11% | [16]; at 33.0 µM 40% | [16]; at 100.0 µM 62% | [3]; [17] 22% | [3]; [18] 62% | [3]; at 50.0 µM 56.4% | [4]; at 1.2 µM -35% | [4]; at 3.7 µM -29% | [4]; at 11.0 µM 2% | [4]; at 33.0 µM 62%
